Data from PubChem BioAssay AID1845224 (National Center for Advancing Translational Sciences (NCATS), 2023).
Inconclusive results are not listed. Calls of active or inactive are those of the source. The call rests on the fitted dose curve; in most records, active means well fitted curve in the direction sought with a large enough effect; inconclusive means small, poorly fitted or top-dose-only effect, or another doubt; inactive means no such curve, though single readings can be large or run the other way.

system: NanoLuc luciferase (engineered Oplophorus gracilirostris luciferase); assay: Confirmatory Nanoluciferase (NLuc) qHTS assay for identification of artifact compounds.; on activity change, negative = inhibition: % of control where 0% means no effect; conditions: secreted NLuc in S16 cell medium, luminescence, 5 min; series mostly up to 39 µM; activity change, negative = inhibition: at the top concentration
Method in brief: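 Conditioned medium from NLuc-expressing S16 cells (diluted 1:55) as enzyme source; compounds 15 min at room temperature, then Nano-Glo substrate for 5 min. Luminescence normalized to no-enzyme and DMSO controls, fitted to 4-parameter Hill equation.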
Potency means the concentration at half of the fitted maximal effect.

Potency, active:
O=C(Oc1ccccc1Cl)c1cc(-c2ccc3c(c2)OCCO3)on1 1.54 µM

Activity change, negative = inhibition, inactive:
Cc1cc2oc(=O)cc(C)c2c2occ(-c3ccc(Cl)cc3)c12 -1.13%
O=C(Nc1ccc(-c2nc3ccccc3[nH]2)cc1)c1ccc(Cl)c(Cl)c1 -3.73%
Cc1nc2nc(CNC(=O)OC(C)(C)C)nn2c(C)c1CCC(=O)NCc1ccccc1Cl 4.97%
COc1ccc(CC(=O)Nc2nc3c(s2)CCCC3)cc1 -7.35%
COc1ccc(CNC(=O)CCc2c(C)nc3c4cccnc4nn3c2C)cc1 -5.25%
CCOC(=O)c1ccc(N2C(=O)c3[nH]nc(-c4ccc(C)cc4)c3C2c2ccc(O)cc2)cc1 (centres undefined) -2.76%
OC[C@H]1O[C@@H](O[C@@H]2OC=C[C@H]3[C@H](O)[C@@H]4O[C@]4(CO)[C@@H]23)[C@H](O)[C@@H](O)[C@@H]1O 3.73%
COc1ccc(OCc2nnc(-c3ccccc3)o2)cc1 -6.57%
O=C(Nc1ccc(Cl)c(Cl)c1)Nc1ncc(-c2ccncc2)s1 2.5%
Cc1ccc2[nH]c(CSc3nnc(C)s3)cc(=O)c2c1 -2.56%
COc1ccc(C2=Nn3c(nnc3-c3cccc(OC)c3)SC2)cc1 -1.18%
N#Cc1cccc(-c2ccc(NC(=O)c3cccs3)cn2)c1 -9.86%
Cc1ccc(NC(=O)c2nc(-c3ccncc3)no2)c(Cl)c1 4.6%
